Data on 1 molecule can be found in the supplement of paper PMC8728848.

The full list was thinned out, with the strongest signals kept by preference.

Holding throughout (experiment): glycan array binding signal (z-score within array); higher = stronger binding
Holding throughout (settings): glycan notation: IUPAC condensed, linker removed

The target of assay [1] is Glc(a1-6)Glc(a1-6)Glc. In short, it runs like this: (§1)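 The binding signal is a Z-score computed within each array. Data were drawn from 3228 arrays in the Consortium for Functional Glycomics database, restricted to those with a known protein sequence. Scores were averaged over arrays of the same protein sequence at different concentrations or buffers, and over linkers, and negative values can be taken as non-binding.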

Assay [2] has as its target GlcNAc(a1-4)Gal(b1-4)GalNAc. The essentials: as §1
Assay [3] deals with GlcNAc(b1-2)Man(a1-3)[GlcNAc(b1-2)Man(a1-6)]Man(b1-4)GlcNAc(b1-4)GlcNAc. The essentials:
as §1

The target of assay [4] is GlcNAc(b1-2)Man(a1-3)[GlcNAc(b1-4)][GlcNAc(b1-2)Man(a1-6)]Man(b1-4)GlcNAc(b1-4)GlcNAc. In short, it runs like this:
as §1

Assay [5] concerns the target GlcNAc(b1-2)Man(a1-3)[GlcNAc(b1-4)][GlcNAc(b1-2)Man(a1-6)]Man(b1-4)GlcNAc(b1-4)[Fuc(a1-6)]GlcNAc. In short, it runs like this:
as §1

Assay [6] has as its target GlcNAc(b1-2)[GlcNAc(b1-4)]Man(a1-3)[GlcNAc(b1-2)Man(a1-6)]Man(b1-4)GlcNAc(b1-4)GlcNAc. The essentials:
as §1

The target in assay [7] is GlcNAc(b1-2)[GlcNAc(b1-6)]Man(a1-6)[GlcNAc(b1-2)Man(a1-3)]Man(b1-4)GlcNAc(b1-4)GlcNAc. The essentials: as §1
The target of assay [8] is GlcNAc(b1-2)[GlcNAc(b1-6)]Man(a1-6)[GlcNAc(b1-2)Man(a1-3)]Man(b1-4)GlcNAc(b1-4)[Fuc(a1-6)]GlcNAc. In short, it runs like this: as §1
Assay [9] concerns the target GlcNAc(b1-3)Gal(b1-4)Glc. The essentials: as §1
Assay [10] concerns the target GlcNAc(b1-3)Gal(b1-4)GlcNAc(b1-3)[GlcNAc(b1-3)Gal(b1-4)GlcNAc(b1-3)]GalNAc. The essentials:
as §1

Assay [11] concerns the target Kdn(a2-6)Gal(b1-4)GlcNAc. In short, it runs like this:
as §1

In assay [12] the target is Neu5Ac(a2-3)Gal(b1-3)GalNAc(b1-4)[Neu5Ac(a2-3)]Gal(b1-4)Glc. The essentials:
as §1

The target of assay [13] is Neu5Ac(a2-3)Gal(b1-3)[Fuc(a1-4)]GlcNAc. In short, it runs like this: as §1
The target in assay [14] is Neu5Ac(a2-3)Gal(b1-4)GlcNAc(b1-2)Man(a1-3)[GlcNAc(b1-4)][Neu5Ac(a2-3)Gal(b1-4)GlcNAc(b1-2)Man(a1-6)]Man(b1-4)GlcNAc(b1-4)GlcNAc. The essentials: as §1
Assay [15] concerns the target Neu5Ac(a2-3)Gal(b1-4)[Fuc(a1-3)]GlcNAc(b1-3)GalNAc. The essentials:
as §1

Assay [16] addresses Neu5Ac(a2-3)GalNAc(b1-4)GlcNAc. The essentials:
as §1

Assay [17] deals with Neu5Ac(a2-6)Gal(b1-4)GlcNAc(b1-2)Man(a1-3)[GlcNAc(b1-2)Man(a1-6)]Man(b1-4)GlcNAc(b1-4)GlcNAc. In short, it runs like this: as §1
Assay [18] deals with Neu5Ac(a2-6)Gal(b1-4)GlcNAc(b1-2)Man(a1-6)[GlcNAc(b1-2)Man(a1-3)]Man(b1-4)GlcNAc(b1-4)GlcNAc. In short, it runs like this: as §1
Assay [19] concerns the target Neu5Ac(a2-6)Gal(b1-4)GlcNAc(b1-2)[Neu5Ac(a2-6)Gal(b1-4)GlcNAc(b1-4)]Man(a1-3)[GlcNAc(b1-4)][Neu5Ac(a2-6)Gal(b1-4)GlcNAc(b1-2)[Neu5Ac(a2-6)Gal(b1-4)GlcNAc(b1-6)]Man(a1-6)]Man(b1-4)GlcNAc(b1-4)GlcNAc. In short, it runs like this:
as §1

Assay [20] addresses Neu5Ac(a2-6)Gal(b1-4)GlcNAc(b1-6)[Gal(b1-3)]GalNAc. The essentials: as §1
The target of assay [21] is Neu5Ac(a2-8)Neu5Ac(a2-8)Neu5Ac(a2-3)Gal(b1-4)Glc. In short, it runs like this:
as §1

For assay [22], the target named is Neu5Ac(b2-6)GalNAc. In short, it runs like this:
as §1

B1: LSECtin (Homo sapiens), Q6UXB4 (protein)
chain: MDTTRYSKWGGSSEEVPGGPWGRWVHWSRRPLFLALAVLVTTVLWAVILSILLSKASTERAALLDGHDLLRTNASKQTAALGALKEEVGDCHSCCSGTQAQLQTTRAELGEAQAKLMEQESALRELRERVTQGLAEAGRGREDVRTELFRALEAVRLQNNSCEPCPTSWLSFEGSCYFFSVPKTTWAAAQDHCADASAHLVIVGGLDEQGFLTRNTRGRGYWLGLRAVRHLGKVQGYQWVDGVSLSFSHWNQGEPNDAWGRENCVMMLHTGLWNDAPCDSEKDGWICEKRHNC
As for B1, the “glycan array binding signal (z-score)” value in assay [1] is -0.232; in [2], 3.23; in assay [3] it was 6.75; in assay [4] it was 6.57; in assay [5] it was 6.3; in assay [6], 3.06. Moreover, the “glycan array binding signal (z-score)” value is 7.17 in [7]; 9.94 in [8]; -0.109 in assay [9]; -0.126 in assay [10]; -0.149 in assay [11]; -0.231 in assay [12]. For the same molecule, the “glycan array binding signal (z-score)” value was -0.079 in [13]; -0.14 in assay [14]; 4.08 in assay [15]; -0.22 in assay [16]; 0.942 in assay [17]; 5.06 in [18]. For the same molecule, the “glycan array binding signal (z-score)” value in assay [19] was -0.133; in assay [20], -0.137; in assay [21], -0.117; in assay [22] it was -0.124.
